Experimental data taken from PubChem BioAssay (NCATS).
Results filed as inconclusive are left out. Active and inactive are the calls of the source. Calls come from the whole dose curve; as a rule, active = well fitted curve in the direction sought with a large enough effect; inconclusive = small, poorly fitted or top-dose-only effect, or another doubt; inactive = no such curve, though single readings can be large; an effect the other way counts as inactive or inconclusive.

Tests used:
[1] = qHTS of pediatric cancer cell lines to identify multiple opportunities for drug repurposing: Confirmatory screen for RD cells (AID 1347124); details: RD rhabdomyosarcoma cell viability; series mostly up to 45.9 µM;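 note: cells exposed to compound for 48 h before viability readout; nearly all actives have a fitted effect of over 65% in size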; note: potency is the fitted concentration of half-maximal effect
Summary of the method: (§1)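 Viability after 48 h compound treatment at 37C, 500-1,000 cells/well, read as ATP luminescence with CellTiter-Glo. Primary screens used 11-point (MIPE, 0.78 nM-46 µM) or 8-point (NPC, 0.59 nM-46 µM) final concentrations; follow-up screens used 11-point dilutions.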

[2] = qHTS of pediatric cancer cell lines to identify multiple opportunities for drug repurposing: Confirmatory screen for Rh18 cells (AID 1347125); details: Rh18 rhabdomyosarcoma cells, viability; series mostly up to 45.9 µM; note: nearly all actives have a fitted effect of over 55% in size; note: potency is the fitted concentration of half-maximal effect
Summary of the method: as §1

[3] = qHTS of pediatric cancer cell lines to identify multiple opportunities for drug repurposing: Confirmatory screen for Rh30 cells (AID 1347126); details: Rh30 rhabdomyosarcoma cell viability; series mostly up to 45.9 µM; note: nearly all actives have a fitted effect of over 55% in size; note: potency is the fitted concentration of half-maximal effect
Summary of the method: as §1

[4] = qHTS of pediatric cancer cell lines to identify multiple opportunities for drug repurposing: Confirmatory screen for OHS-50 cells (AID 1347128); details: OHS-50 osteosarcoma cells viability; series mostly up to 45.9 µM; note: nearly all actives have a fitted effect of over 55% in size; note: potency is the fitted concentration of half-maximal effect
Summary of the method: as §1

[5] = system: Zika virus NS2B-NS3 protease; assay: Primary screen GU AMC qHTS for Zika virus inhibitors (AID 1347154); details: Zika NS2B-NS3 unlinked protease, AMC fluorogenic substrate; series mostly up to 54.1 µM; note: nearly all actives have a fitted effect of over 70% in size; note: potency is the fitted concentration of half-maximal effect
Summary of the method: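 Unlinked Zika NS2B hydrophilic domain–NS3 protease complex at 25 nM in 10 mM Tris-HCl pH 8.0, 0.01% Tween 20, with an AMC peptide substrate. Fluorescence change (340/450 nm) over 15 min at room temperature, normalized to controls, fitted to 4-parameter Hill.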

[6] = system: Zika virus NS2B-NS3 protease (unlinked); assay: Optimization of GU AMC qHTS for Zika virus inhibitors: Unlinked NS2B-NS3 protease assay (AID 1347151); details: recombinant ZIKV NS2B-NS3 protease, fluorogenic AMC substrate; series mostly up to 52.5 µM; note: nearly all actives have a fitted effect of over 80% in size; note: potency is the fitted concentration of half-maximal effect
Summary of the method: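 Noncovalent complex of NS2B hydrophilic domain and NS3 protease domain, 25 nM final, in 10 mM Tris-HCl pH 8.0, 0.01% Tween 20. AMC fluorescence change over 15 min at room temperature was fitted to a 4-parameter Hill equation.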

[7] = system: Zika virus NS2B-NS3 protease (unlinked complex); assay: Primary screen GU Rhodamine qHTS for Zika virus inhibitors: Unlinked NS2B-NS3 protease assay (AID 1347159); details: Recombinant ZIKV NS2B-NS3 protease, Rhodamine110 substrate fluorescence; series mostly up to 107 µM; note: % is set by controls: 0 for no effect and ±100 for the full control effect; nearly all actives have a fitted effect of over 60% in size
Summary of the method: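 Buffer 10 mM Tris-HCl pH 8.0, 0.01% Tween 20. Unlinked protease 25 nM; compound preincubation 15 min, RT, protected from light. Substrate Rhod110, 1.5 microM; ~15% conversion in 15 min.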

[8] = biological target: Furin (Homo sapiens) (UniProt P09958); assay: Furin counterscreen qHTS for Zika virus inhibitors (AID 1347149); details: furin enzymatic counterscreen, fluorogenic substrate; series mostly up to 57.5 µM; note: nearly all actives have a fitted effect of over 70% in size; note: potency is the fitted concentration of half-maximal effect
Furin (Homo sapiens), sequence (P09958 whole entry, looked up): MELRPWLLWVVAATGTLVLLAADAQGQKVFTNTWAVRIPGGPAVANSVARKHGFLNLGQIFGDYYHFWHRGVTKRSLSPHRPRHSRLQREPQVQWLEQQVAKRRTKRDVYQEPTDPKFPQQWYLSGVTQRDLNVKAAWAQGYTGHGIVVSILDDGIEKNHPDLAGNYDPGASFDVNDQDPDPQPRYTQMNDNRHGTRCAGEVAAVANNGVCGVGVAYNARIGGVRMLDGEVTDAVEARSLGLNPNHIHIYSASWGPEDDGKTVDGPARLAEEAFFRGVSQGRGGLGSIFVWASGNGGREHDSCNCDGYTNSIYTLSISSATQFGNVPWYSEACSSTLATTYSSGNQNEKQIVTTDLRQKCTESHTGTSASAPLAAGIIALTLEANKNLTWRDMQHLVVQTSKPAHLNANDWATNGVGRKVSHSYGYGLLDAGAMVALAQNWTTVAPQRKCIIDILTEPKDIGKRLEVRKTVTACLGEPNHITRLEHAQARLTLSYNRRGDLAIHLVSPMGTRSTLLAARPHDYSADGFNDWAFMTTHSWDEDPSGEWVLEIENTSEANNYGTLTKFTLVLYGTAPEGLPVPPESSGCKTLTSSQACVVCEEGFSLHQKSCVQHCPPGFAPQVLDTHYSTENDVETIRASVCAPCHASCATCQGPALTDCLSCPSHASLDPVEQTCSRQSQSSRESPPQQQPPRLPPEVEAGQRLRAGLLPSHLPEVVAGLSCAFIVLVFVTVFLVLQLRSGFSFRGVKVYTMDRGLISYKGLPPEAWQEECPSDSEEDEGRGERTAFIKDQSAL
Summary of the method: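 Counterscreen measures cleavage of 2 microM BOC-RVRR-AMC, below its ~15 microM Km, by 5 nM full-length human furin at pH 7.0 after a 15-min compound preincubation. Inhibition derives from the 15-min fluorescence increase at 37C.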

[9] = system: Zika virus NS2B-NS3 protease (linked construct); assay: Confirmatory screen NINDS AMC qHTS for Zika virus inhibitors (AID 1347152); details: Purified linked NS2B-NS3, AMC substrate fluorescence; series mostly up to 56.6 µM; note: potency is the fitted concentration of half-maximal effect; nearly all actives have a fitted effect of over 70% in size
Summary of the method: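 Purified NS2B-NS3 protease with NS2B hydrophilic domain linked to NS3 protease domain by flexible linker, 1 nM final in 10 mM Tris-HCl pH 8.0, 0.01% Tween 20. Compounds preincubated 15 min, room temperature; Bz-Nle-KRR-AMC 10 microM (Km 18.3 µM); 15-min fluorescence change, 4-parameter Hill fit.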

[10] = Confirmatory screen NINDS Rhodamine qHTS for Zika virus inhibitors (AID 1347161); details: purified enzyme assay, Rhodamine110 substrate fluorescence, 15 min; series mostly up to 114 µM; note: potency is the fitted concentration of half-maximal effect; nearly all actives have a fitted effect of over 60% in size
Summary of the method: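 Enzyme (25 nM, linked NS2B-NS3) was preincubated 15 min with compound in 10 mM Tris-HCl pH 8.0, 0.01% Tween 20. Rhodamine110 substrate (1.5 microM) was then added and fluorescence read at start and after 15 min.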

[11] = biological target: Lysine-specific demethylase 5B (Homo sapiens) (UniProt Q9UGL1); assay: Optimization screen for KDM5B Histone Demethylases FDH coupled qHTS against the LOPAC library (AID 1347166); details: KDM5B demethylation, FDH-coupled NADH fluorescence (FDH is formaldehyde dehydrogenase); at 57.5 µM (top of the series); note: 0% is about no effect
Lysine-specific demethylase 5B (Homo sapiens), sequence (Q9UGL1 whole entry, looked up): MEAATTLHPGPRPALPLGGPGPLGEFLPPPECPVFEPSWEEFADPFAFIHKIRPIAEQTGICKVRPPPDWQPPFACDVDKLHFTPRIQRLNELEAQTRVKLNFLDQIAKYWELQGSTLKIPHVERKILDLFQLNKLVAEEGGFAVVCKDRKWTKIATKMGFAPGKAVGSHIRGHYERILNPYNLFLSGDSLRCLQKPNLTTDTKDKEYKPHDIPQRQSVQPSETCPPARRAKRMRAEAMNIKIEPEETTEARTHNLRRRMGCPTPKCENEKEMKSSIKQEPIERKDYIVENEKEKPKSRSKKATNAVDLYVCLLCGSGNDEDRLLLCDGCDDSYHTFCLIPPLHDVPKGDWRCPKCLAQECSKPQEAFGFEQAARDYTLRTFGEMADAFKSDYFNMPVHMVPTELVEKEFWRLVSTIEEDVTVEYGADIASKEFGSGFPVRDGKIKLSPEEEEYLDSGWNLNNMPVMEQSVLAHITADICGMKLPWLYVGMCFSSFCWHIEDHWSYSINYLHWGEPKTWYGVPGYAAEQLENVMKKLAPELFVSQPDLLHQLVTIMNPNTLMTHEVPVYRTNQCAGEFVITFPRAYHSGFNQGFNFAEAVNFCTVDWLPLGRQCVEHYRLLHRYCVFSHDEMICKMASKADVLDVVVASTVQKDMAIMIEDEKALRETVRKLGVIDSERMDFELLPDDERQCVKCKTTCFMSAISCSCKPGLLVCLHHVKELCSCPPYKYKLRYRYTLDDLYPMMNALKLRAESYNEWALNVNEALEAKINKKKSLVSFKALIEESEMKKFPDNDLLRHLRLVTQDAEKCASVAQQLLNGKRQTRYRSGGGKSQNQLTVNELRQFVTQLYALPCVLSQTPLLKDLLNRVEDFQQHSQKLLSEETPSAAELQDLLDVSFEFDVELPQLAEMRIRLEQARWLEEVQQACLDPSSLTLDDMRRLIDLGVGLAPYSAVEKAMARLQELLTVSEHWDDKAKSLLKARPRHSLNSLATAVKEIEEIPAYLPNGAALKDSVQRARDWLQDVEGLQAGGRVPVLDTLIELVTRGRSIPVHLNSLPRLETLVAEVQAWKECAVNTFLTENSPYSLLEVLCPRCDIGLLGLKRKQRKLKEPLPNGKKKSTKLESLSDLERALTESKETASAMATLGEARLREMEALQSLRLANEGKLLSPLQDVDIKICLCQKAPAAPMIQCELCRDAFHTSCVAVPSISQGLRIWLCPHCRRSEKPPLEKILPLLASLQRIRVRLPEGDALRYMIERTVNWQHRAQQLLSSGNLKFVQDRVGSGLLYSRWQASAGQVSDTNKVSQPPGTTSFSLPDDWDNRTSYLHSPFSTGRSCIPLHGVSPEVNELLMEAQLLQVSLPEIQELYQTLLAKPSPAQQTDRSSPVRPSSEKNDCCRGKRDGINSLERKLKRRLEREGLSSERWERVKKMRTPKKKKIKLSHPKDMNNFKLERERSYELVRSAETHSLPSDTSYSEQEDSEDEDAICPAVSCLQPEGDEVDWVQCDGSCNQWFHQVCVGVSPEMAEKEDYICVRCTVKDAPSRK
Summary of the method: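 KDM5BDeltaAP (200nM final) in 50mM HEPES pH 7.5, 0.01% Tween-20 was preincubated with compound for 10 min at room temperature. A substrate mix of 12.5uM H3K4Me3, 25uM a-ketoglutarate, ascorbate, Fe2+, NAD+ and formaldehyde dehydrogenase was then added. NADH fluorescence (340/450 nm) was read initially and after 30 min.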

[12] = Vero cells viability qHTS for Zika virus inhibitors (AID 1347167); details: cytotoxicity counter-screen (Zika); series mostly up to 45.9 µM; note: % is set by controls: 0 for no effect and ±100 for the full control effect
Summary of the method: (§2)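 qHTS titration; 24-48 h compound exposure, 37 degrees C/5% CO2; DMEM, 4% FBS; CellTiter Glo ATP luminescence.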

[13] = HepG2 cells viability qHTS for Zika virus inhibitors (AID 1347168); details: Zika counter-screen; series mostly up to 45.9 µM; note: % is set by controls: 0 for no effect and ±100 for the full control effect
Summary of the method: as §2

[14] = Tertiary RLuc qRT-PCR qHTS assay for Zika virus inhibitors (AID 1347169); details: infected Vero cells, reporter luminescence, 48-72 h; series mostly up to 45.9 µM; note: nearly all actives have a fitted effect of over 55% in size; note: potency is the fitted concentration of half-maximal effect
Summary of the method: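 Vero cells (1,000 per well) plated overnight at 37 degrees C, treated with compound in DMSO, then infected with recombinant ZIKV-RLuc (Cambodian) at MOI 1-2 for 48-72 hrs. Live-cell Renilla luciferase substrate added; luminescence read after 1-1.5 hrs.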

[15] = ZIKV-mCherry secondary qHTS for Zika virus inhibitors (AID 1347158); details: Vero cells, ZIKV-mCherry infection imaging, 48-72 h; series mostly up to 49.2 µM; note: top concentration of the series differs between compounds
Summary of the method: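 Percent infection is the share of Hoechst-identified Vero nuclei with mCherry signal above 450 RFU (3 SD over negative controls). Cells were infected with recombinant ZIKV-mCherry at MOI 1 after compound addition and imaged 48–72 h later.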

[16] = system: Zika virus NS2B-NS3 protease (linked); assay: 384 well plate NINDS AMC confirmatory qHTS for Zika virus inhibitors (AID 1347163); details: Recombinant NS2B-NS3 protease, Ac-VKTGKR-AMC fluorescence; note: potency is the fitted concentration of half-maximal effect; nearly all actives have a fitted effect of over 50% in size
Summary of the method: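 Fluorescence at 355/460 nm was read after 25 minutes of cleavage of 30 microM Ac-VKTGKR-AMC at room temperature, in the dark. Before substrate addition, compounds (up to 1 mM final) sat ~15 minutes with 5, 30 or 60 nM linked protease. Signals were normalized to no-enzyme and no-inhibitor wells.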

[17] = system: Zika virus NS2B-NS3 protease (linked construct); assay: 384 well plate NINDS Rhodamine confirmatory qHTS for Zika virus inhibitors (AID 1347164); details: rhodamine-110 peptide substrate fluorescence;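 note: fluorescence from protease cleavage of Ac-LKRR-rhodamine 110 substrate; potency is the fitted concentration of half-maximal effect; nearly all actives have a fitted effect of over 65% in size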
Summary of the method: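 Linked protease at a final 5 nM, 30 nM or 60 nM was preincubated ~15 min with compounds, then given 10 microM Ac-LKRR-Rhodamine 110. Fluorescence (ex 485/em 538 nm) after 25 min in the dark at room temperature.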

[18] = qHTS of pediatric cancer cell lines to identify multiple opportunities for drug repurposing: Confirmatory screen for SK-N-SH cells (AID 1347129); details: SK-N-SH neuroblastoma cell viability; series mostly up to 46.1 µM;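 note: cells exposed to compound for 48 h before viability read; plate controls were DMSO for no effect and bortezomib control for full effect; nearly all actives have a fitted effect of over 60% in size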
Summary of the method: as §1

CCC(=O)O[C@]1(C(=O)CCl)[C@@H](C)C[C@H]2[C@@H]3CCC4=CC(=O)C=C[C@]4(C)[C@@]3(F)[C@@H](O)C[C@@]21C
inactive: Potency [1] | Potency [2] | Potency [4] | Potency [5]
active: Potency [3] 13.1 µM

COC(=O)Nc1nc2ccc(Sc3ccccc3)cc2[nH]1
active: Potency [1] 2.08 µM | Potency [4] 1.31 µM
inactive: Potency [3] | Potency [5]

CNS(=O)(=O)CCc1ccc2[nH]cc(C3CCN(C)CC3)c2c1
inactive: Potency [1] | Potency [2] | Potency [3] | Potency [4] | Potency [6] | Potency [5] | Potency [7]

CCOC(=O)[C@H](CCc1ccccc1)N[C@H]1CS[C@H](c2cccs2)CN(CC(=O)O)C1=O
inactive: Potency [1] | Potency [2] | Potency [3] | Potency [5]

Nc1nc(N)c2nc(CNc3ccc(C(=O)NC(CCC(=O)O)C(=O)O)cc3)cnc2n1 (configuration not stated)
inactive: Potency [2] | Potency [3] | Potency [12] | Potency [13] | Potency [14]
active: Potency [4] 0.369 µM | Potency [8] 19.1 µM | Potency [6] 26.7 µM | Potency [9] 27.1 µM | Potency [5] 21.5 µM | Potency [10] 55.3 µM | activity, negative = inhibition [11] -994%

O=S(=O)(O)CCS
inactive: Potency [2] | Potency [3] | Potency [5]

S=P(N1CC1)(N1CC1)N1CC1
inactive: Potency [1] | Potency [2] | Potency [3] | Potency [4] | Potency [5]

CN(C)c1ccc(C(=C2C=CC(=[N+](C)C)C=C2)c2ccc(N(C)C)cc2)cc1
inactive: Potency [5]
active: Potency [1] 0.928 µM | Potency [2] 1.47 µM | Potency [3] 1.17 µM | Potency [4] 3.69 µM

Cn1nnc2c(C(N)=O)ncn2c1=O
inactive: Potency [1] | Potency [2] | Potency [3] | Potency [4] | Potency [5]

COC(=O)Nc1nc2ccc(C(=O)c3ccccc3)cc2[nH]1
active: Potency [4] 2.93 µM | Potency [16] 126 µM | Potency [17] 178 µM | Potency [14] 0.829 µM
inactive: Potency [2] | Potency [3] | Potency [8] | Potency [6] | Potency [5] | outcome [15] | Potency [12] | Potency [13]

COc1ccc(C(=O)CC(=O)c2ccc(C(C)(C)C)cc2)cc1
inactive: Potency [1] | Potency [2] | Potency [3] | Potency [4] | Potency [18] | Potency [5]

CS(=O)(=O)c1ccc([C@@H](O)[C@@H](CO)NC(=O)C(Cl)Cl)cc1
inactive: Potency [1] | Potency [2] | Potency [3] | Potency [4] | Potency [5]

CC(C)(C#N)c1cc(Cn2cncn2)cc(C(C)(C)C#N)c1
inactive: Potency [1] | Potency [2] | Potency [3] | Potency [4] | Potency [5]

Oc1c(Cl)cc(Cl)c2cccnc12
active: Potency [1] 13.1 µM | Potency [3] 18.5 µM
inactive: Potency [5]

CC(C)NCC(O)c1ccc(NS(C)(=O)=O)cc1 (configuration not stated)
inactive: Potency [1] | Potency [2] | Potency [4] | Potency [6] | Potency [5] | activity, negative = inhibition [11] -4.54%

CC1CC2C3CCC4=CC(=O)C=C[C@]4(C)[C@@]3(F)[C@@H](O)C[C@]2(C)[C@@]1(O)C(=O)CO (some centres not stated)
inactive: Potency [1] | Potency [2] | Potency [4] | Potency [6] | Potency [5] | activity, negative = inhibition [11] -6.72%

COc1cc([C@@H]2c3cc4c(cc3[C@H](O)[C@H]3COC(=O)[C@H]23)OCO4)cc(OC)c1OC
active: Potency [1] 0.0414 µM
inactive: Potency [2] | Potency [3] | Potency [5]

CC(C)C[C@H](NC(=O)[C@H](CCc1ccccc1)NC(=O)CN1CCOCC1)C(=O)N[C@@H](Cc1ccccc1)C(=O)N[C@@H](CC(C)C)C(=O)[C@@]1(C)CO1
inactive: Potency [5]
active: Potency [2] 0.0465 µM | Potency [3] 0.117 µM | Potency [4] 0.208 µM

COc1nc(N)nc2c1ncn2[C@@H]1O[C@H](CO)[C@@H](O)[C@@H]1O
inactive: Potency [1] | Potency [4] | Potency [5]

CCCCOc1ccc(CC(=O)NO)cc1
inactive: Potency [1] | Potency [4] | Potency [5]

CNNCc1ccc(C(=O)NC(C)C)cc1
inactive: Potency [1] | Potency [3] | Potency [4] | Potency [5]

NC(=O)c1cccnc1
inactive: Potency [1] | Potency [3] | Potency [4] | Potency [5]

C[C@@H](CN1CC(=O)NC(=O)C1)N1CC(=O)NC(=O)C1
inactive: Potency [1] | Potency [2] | Potency [3] | Potency [4] | Potency [5]

CC(C(=O)O)c1ccc2c(c1)CC(=O)c1ccccc1S2 (configuration not stated)
inactive: Potency [1] | Potency [2] | Potency [3] | Potency [4] | Potency [5] | Potency [7]

Cc1cccc(N(C)C(=S)Oc2ccc3ccccc3c2)c1
inactive: Potency [1] | Potency [2] | Potency [3] | Potency [4] | Potency [5]

Nc1nc(F)nc2c1ncn2[C@@H]1O[C@H](CO)[C@@H](O)[C@@H]1O
inactive: Potency [5] | Potency [7]
active: Potency [1] 1.65 µM | Potency [4] 0.414 µM

Cc1ccc(S(=O)(=O)N[C@@H](Cc2ccccc2)C(=O)CCl)cc1
inactive: Potency [6] | Potency [5]
